Results: PubChem BioAssay (NCATS)
Where “and” joins values, the source holds several entries; their conditions need not be identical. Identical values can stand only once. Records with an inconclusive call do not appear. Calls of active or inactive are those of the source. Unless noted, calls follow the shape of the dose curve; as a rule, active = well fitted curve in the direction sought with a large enough effect; inconclusive = small, poorly fitted or top-dose-only effect, or another doubt; inactive = no such curve, though single readings can be large; an effect the other way counts as inactive or inconclusive.

Tests used:
[1] = qHTS for differential inhibitors of proliferation of Plasmodium falciparum line HB3 (AID 1886); conditions: Potency: Plasmodium falciparum HB3 proliferation inhibition;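 also: parasites grown with compound for 72 h before SYBR Green readout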; also: potency is read from the fitted curve at half-maximal effect
[2] = target: Ferritin light chain (Equus caballus) (UniProt P02791); test: qHTS Validation Assay for Identification of Novel General Anesthetics (AID 2323); also: series mostly up to about 77 µM
In short: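 Apoferritin from horse spleen (10 uM) was mixed with 1-aminoanthracene at 50% saturation in PBS, then compounds were added. After 10 min at room temperature, fluorescence was read (ex 380 nm, em 535 nm) and normalized to free-probe and complex controls.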

[3] = target: ATP-dependent DNA helicase Q1 (Homo sapiens) (UniProt P46063); test: qHTS Validation Assay for Inhibitors of RecQ-Like Dna Helicase 1 (RECQ1) (AID 2353)
In short: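 50 nM RECQ1T1 preincubated 15 min with compound in Tris pH 8.0 buffer with MgCl2, DTT, Tween-20 and 2.5 ug/ml poly(dI-dC); started with 200 nM TAMRA/BHQ-2 forked duplex and 2 mM ATP. Unwinding read as fluorescence (525/598 nm), two reads 2 h apart.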

[4] = target: RecQ-like DNA helicase BLM (Homo sapiens) (UniProt P54132); test: qHTS Validation Assay for Inhibitors of Bloom's syndrome helicase (BLM) (AID 2364); also: potency is read from the fitted curve at half-maximal effect
In short: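 Forked 20-bp duplex substrate (200 nM, TAMRA/BHQ-2) plus 2 mM ATP added after 15 min compound preincubation with 50 nM enzyme, pH 8.0, poly(dI-dC) 2.5 ug/ml. Strand separation followed by fluorescence (525/598 nm) over 2 h, normalized to enzyme-free and DMSO controls.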

[5] = Cytometric Cell-Based qHTS for Inhibitors of the mTORC1 Signaling Pathway in MEF (Tsc2-/-, p53-/-) Cells (AID 2660);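 also: Tsc2 and p53 null MEFs carrying empty vector with compound for 24 h; percent of cells above a phospho-rpS6 to PI ratio cutoff in each well; series mostly up to about 38 µM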
In short: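 Cells are plated, treated with compound for 24 hrs at 37 degree Celsius, then fixed, blocked and immunostained for phospho-rpS6 Ser235/236. Propidium iodide counterstain follows. Per-well % positive cells is derived from the PI-normalized phospho-S6 signal.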

[6] = High Content Imaging Cell-Based qHTS for Inhibitors of the mTORC1 Signaling Pathway in MEF (Tsc2-/-, p53-/-) Cells (AID 2666);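 also: percent of cells scored positive for phospho-rpS6 Ser235/236 immunostaining by imaging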; also: potency is read from the fitted curve at half-maximal effect
In short: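 Cells were plated, dosed with compound after 24 hrs, and incubated another 24 hrs at 37 degree Celsius. Fixed cells were immunostained for phospho-rpS6 Ser235/236 and counterstained, and the normalized signal was scored as % active cells against rapamycin and DMSO controls.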

[7] = High Content Imaging Cell-Based qHTS for Inhibitors of the mTORC1 Signaling Pathway in MEF Cells (AID 2667); also: potency is read from the fitted curve at half-maximal effect
In short: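 Immunofluorescence for rpS6 phosphorylation in MEFs of Tsc2-/-, p53-/- background rescued with WT Tsc2. Compound exposure lasted 24 hrs. Inhibition was scored against rapamycin-treated control wells.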

[8] = Cytometry Cell-Based qHTS for Inhibitors of the mTORC1 Signaling Pathway in MEF cells (AID 2668);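 also: Tsc2-/- p53-/- mouse embryonic fibroblasts stably re-expressing wild-type Tsc2; percent cells positive for phospho-rpS6 Ser235/236 relative to propidium iodide stain; series mostly up to about 38 µM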
In short: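 Pathway inhibition in WT Tsc2-rescued Tsc2-/-, p53-/- MEFs is measured as the Alexa-488 phospho-rpS6 to propidium iodide intensity ratio after 24 hrs of compound at 37 degree Celsius. PI-stained cell number gives viability.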

[9] = qHTS Assay for Identification of Small Molecule Inducers of Hypoxia Response (AID 2120; active = well fitted curve in the direction sought with a large enough effect in the signal ratio, with a control signal flat, not every such curve was filed as active; the % refers to the signal ratio)
In short: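 HRE-beta-lactamase reporter in CellSensor HRE-bla ME-180 cells, 2500 cells/well in Opti-MEM with 0.5% dialyzed FBS; compounds tested as titration series, 17 h at 37 degrees C. CCF4 substrate 2.5 h at room temperature; AC50 from 460/530 nm ratio.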

[10] = qHTS Assay for Modulators of Human Peripheral Myelin Protein 22 (PMP22) Expression/Activity (AID 1967; active = well fitted curve in the direction sought with a large enough effect in the signal ratio; the % refers to the signal ratio)
In short: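 Quantitative HTS in a mouse Schwann cell line expressing dual click beetle luciferases: Pmp22 promoter (green) and control EF-alpha promoter (red). After 24h treatment, corrected green/red signal ratio gave %Activity relative to untreated cells.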

Measured: Potency

RecQ-like DNA helicase BLM (Homo sapiens), sequence (P54132 whole entry, looked up): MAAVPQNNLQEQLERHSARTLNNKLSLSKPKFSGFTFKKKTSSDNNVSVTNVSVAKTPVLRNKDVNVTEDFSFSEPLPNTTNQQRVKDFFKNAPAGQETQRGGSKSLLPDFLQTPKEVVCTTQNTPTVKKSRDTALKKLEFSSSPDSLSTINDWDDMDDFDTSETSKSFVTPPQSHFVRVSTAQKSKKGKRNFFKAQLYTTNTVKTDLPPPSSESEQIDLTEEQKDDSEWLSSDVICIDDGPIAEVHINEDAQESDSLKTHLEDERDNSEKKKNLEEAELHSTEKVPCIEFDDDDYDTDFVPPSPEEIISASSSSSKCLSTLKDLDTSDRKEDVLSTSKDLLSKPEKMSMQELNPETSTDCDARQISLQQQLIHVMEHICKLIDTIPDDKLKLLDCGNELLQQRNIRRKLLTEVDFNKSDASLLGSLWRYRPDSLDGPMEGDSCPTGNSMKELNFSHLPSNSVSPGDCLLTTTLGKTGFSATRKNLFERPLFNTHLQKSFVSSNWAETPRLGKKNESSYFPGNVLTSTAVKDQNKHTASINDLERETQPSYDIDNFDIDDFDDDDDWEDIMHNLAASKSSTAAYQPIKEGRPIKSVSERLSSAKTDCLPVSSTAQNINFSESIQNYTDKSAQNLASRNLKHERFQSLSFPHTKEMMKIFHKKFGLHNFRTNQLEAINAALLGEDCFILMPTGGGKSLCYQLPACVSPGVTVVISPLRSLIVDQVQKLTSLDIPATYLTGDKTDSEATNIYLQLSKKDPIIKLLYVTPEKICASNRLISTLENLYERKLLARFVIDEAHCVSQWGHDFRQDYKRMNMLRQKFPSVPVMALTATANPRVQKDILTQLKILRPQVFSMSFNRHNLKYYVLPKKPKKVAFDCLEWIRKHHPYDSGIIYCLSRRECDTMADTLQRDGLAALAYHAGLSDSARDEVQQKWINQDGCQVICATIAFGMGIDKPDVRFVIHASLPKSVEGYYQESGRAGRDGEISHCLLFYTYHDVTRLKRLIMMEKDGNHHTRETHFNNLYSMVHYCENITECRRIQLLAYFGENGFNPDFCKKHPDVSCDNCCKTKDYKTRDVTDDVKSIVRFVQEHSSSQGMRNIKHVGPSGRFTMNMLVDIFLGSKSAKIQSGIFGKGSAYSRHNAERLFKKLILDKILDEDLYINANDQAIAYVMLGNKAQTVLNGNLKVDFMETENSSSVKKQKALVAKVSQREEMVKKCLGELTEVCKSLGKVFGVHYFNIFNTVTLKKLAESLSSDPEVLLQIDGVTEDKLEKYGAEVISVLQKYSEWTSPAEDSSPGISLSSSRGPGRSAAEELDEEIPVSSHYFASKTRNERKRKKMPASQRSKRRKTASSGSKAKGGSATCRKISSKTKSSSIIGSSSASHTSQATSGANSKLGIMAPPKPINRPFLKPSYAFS
Ferritin light chain (Equus caballus), sequence (P02791 2-175 limits assumed): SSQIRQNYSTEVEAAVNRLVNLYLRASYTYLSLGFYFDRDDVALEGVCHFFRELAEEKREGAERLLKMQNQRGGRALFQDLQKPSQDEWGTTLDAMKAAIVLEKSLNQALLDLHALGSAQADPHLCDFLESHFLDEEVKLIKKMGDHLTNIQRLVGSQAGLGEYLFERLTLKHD
ATP-dependent DNA helicase Q1 (Homo sapiens), sequence (P46063 whole entry, looked up): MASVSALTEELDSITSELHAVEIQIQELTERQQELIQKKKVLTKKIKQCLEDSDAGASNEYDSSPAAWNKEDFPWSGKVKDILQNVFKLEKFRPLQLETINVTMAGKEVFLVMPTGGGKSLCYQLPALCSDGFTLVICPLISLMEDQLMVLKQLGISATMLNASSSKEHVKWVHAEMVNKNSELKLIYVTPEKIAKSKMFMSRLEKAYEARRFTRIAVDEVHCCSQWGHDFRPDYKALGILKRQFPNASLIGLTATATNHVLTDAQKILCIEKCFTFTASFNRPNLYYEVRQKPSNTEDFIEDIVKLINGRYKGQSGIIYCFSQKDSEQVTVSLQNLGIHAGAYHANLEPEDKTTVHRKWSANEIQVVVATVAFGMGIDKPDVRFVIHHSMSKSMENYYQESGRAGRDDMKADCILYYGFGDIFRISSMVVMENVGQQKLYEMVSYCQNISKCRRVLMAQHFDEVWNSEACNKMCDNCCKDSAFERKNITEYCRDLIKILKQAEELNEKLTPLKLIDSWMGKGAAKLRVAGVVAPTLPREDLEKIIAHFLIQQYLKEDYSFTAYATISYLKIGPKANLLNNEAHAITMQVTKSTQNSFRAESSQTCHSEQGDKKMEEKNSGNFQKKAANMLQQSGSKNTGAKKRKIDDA

CCCNC(C)C(=O)Nc1ccccc1C (stereo not given)
inactive: [1] | [2] | [3] | [4] | [5] | [6] | [7] | [8]

CN=C(NC#N)NCCSCc1nc[nH]c1C
inactive: [1] | [9] | [2] | [3] | [4] | [5] | [6] | [7] | [8]

CCN(Cc1ccncc1)C(=O)C(CO)c1ccccc1 (stereo not given)
inactive: [1] | [10] | [2] | [5] | [6] | [7] | [8]

CC(=O)OC(C)C[N+](C)(C)C (stereo not given)
inactive: [1] | [10] | [2] | [3] | [5] | [6] | [7] | [8]

O=C(O)CCCCCCCC(=O)O
inactive: [1] | [2] | [3] | [4] | [5] | [6] | [7] | [8]

O=c1[nH]c(=O)n([C@H]2C[C@H](O)[C@@H](CO)O2)cc1Br
inactive: [1] | [2] | [3] | [4] | [5] | [6] | [7]

Nc1c2c(nc3ccccc13)CCCC2O (stereo not given)
inactive: [1] | [2] | [3] | [4] | [5] | [6] | [7] | [8]

CN(C)C(=O)Oc1ccc[n+](C)c1
inactive: [1] | [2] | [3] | [4] | [5] | [6] | [7] | [8]

O=C(O)CP(=O)(O)O
inactive: [1] | [10] | [2] | [5] | [6] | [7] | [8]

CC(C)[N+](C)(CCOC(=O)C1c2ccccc2Oc2ccccc21)C(C)C
active: [1] 7.08 µM
inactive: [2] | [3] | [4] | [5] | [6] | [7] | [8]

CC1=NS(=O)(=O)c2cc(Cl)ccc2N1
inactive: [1] | [2] | [3] | [4] | [5] | [6] | [7] | [8]

CC(C(=O)O)c1ccc(CC2CCCC2=O)cc1 (stereo not given)
inactive: [1] | [10] | [2] | [3] | [4] | [5] | [6] | [7] | [8]

N[C@@H](COP(=O)(O)O)C(=O)O
inactive: [1] | [10] | [2] | [5] | [6] | [7] | [8]

CNC1(C)C2CCC(C2)C1(C)C (stereo not given)
inactive: [1] | [2] | [3] | [4] | [5] | [6] | [7] | [8]

CC(C)NCC(O)c1cc(O)cc(O)c1 (stereo not given)
inactive: [1] | [10] | [2] | [3] | [5] | [6] | [7] | [8]

CCCCCN(CCCCC)C(=O)C(CCC(=O)O)NC(=O)c1ccc(Cl)c(Cl)c1 (stereo not given)
inactive: [1] | [10] | [2] | [3] | [5] | [6] | [7] | [8]

CC(C)NNC(=O)c1ccncc1
inactive: [1] | [2] | [3] | [4] | [5] | [6] | [7] | [8]

CN(C)CCCN1c2ccccc2Sc2ccccc21
inactive: [2] | [3] | [4] | [5] | [6]
active: [1] 10 µM

NC(=O)N1c2ccccc2C=Cc2ccccc21
inactive: [1] | [9] | [2] | [3] | [4] | [5] | [6] | [7] | [8]

CCN(CC)CC(=O)Nc1c(C)cccc1C
inactive: [1] | [10] | [2] | [3] | [5] | [6] | [7] | [8]

C[C@]12CCC(=O)C=C1CC[C@@H]1[C@@H]2C(=O)C[C@@]2(C)[C@H]1CC[C@]2(O)C(=O)CO
inactive: [1] | [2] | [3] | [4] | [5] | [6] | [7] | [8]

FC(F)(F)c1ccccc1-n1ccnc1
inactive: [1] | [2] | [3] | [4] | [5] | [6] | [7] | [8]

CCC(=O)c1ccc2c(c1)N(CCCN(C)C)c1ccccc1S2
inactive: [2] | [3] | [4] | [5] | [6]
active: [1] 11.2 µM | [7] 16.5 µM

COc1cc(C(=O)OCCCN2CCCN(CCCOC(=O)c3cc(OC)c(OC)c(OC)c3)CC2)cc(OC)c1OC
inactive: [2] | [3] | [4] | [5] | [6]
active: [1] 8.91 µM

CCN1CCC[C@H]1CNC(=O)c1c(O)c(Cl)cc(Cl)c1OC
inactive: [1] | [2] | [3] | [4] | [5] | [6] | [7] | [8]

Cc1ccc(S(=O)(=O)NC(=O)NN2CCCCCC2)cc1
inactive: [1] | [10] | [2] | [4] | [5] | [6] | [7] | [8]

C(=C\c1ccccc1)/CN1CCN(C(c2ccccc2)c2ccccc2)CC1
inactive: [2] | [3] | [4] | [5] | [6] | [7] | [8]
active: [1] 11.2 µM

c1ccc2c(c1)CCCC2C1=NCCN1 (stereo not given)
inactive: [1] | [10] | [2] | [3] | [5] | [6] | [7] | [8]

CC(=O)OCC1=C(C(=O)O)N2C(=O)[C@@H](NC(=O)Cc3cccs3)[C@H]2SC1
inactive: [1] | [10] | [2] | [3] | [5] | [6] | [7] | [8]

C#CCN(C)CCCOc1ccc(Cl)cc1Cl
inactive: [1] | [10] | [4] | [5] | [6] | [7] | [8]

CCCCNC(=O)NS(=O)(=O)c1ccc(C)cc1
inactive: [1] | [10] | [2] | [3] | [4] | [5] | [6] | [7] | [8]

O=C1NCN(c2ccccc2)C12CCN(CCCC(c1ccc(F)cc1)c1ccc(F)cc1)CC2
inactive: [2] | [3]
active: [1] 7.08 µM

COc1ccc(CCN(C)CCCC(C#N)(c2cc(OC)c(OC)c(OC)c2)C(C)C)cc1OC (stereo not given)
active: [1] 2.82 µM
inactive: [2] | [3] | [4] | [5] | [6] | [7] | [8]

NS(=O)(=O)c1cc2c(cc1Cl)NC(C1CC3C=CC1C3)NS2(=O)=O (stereo not given)
inactive: [1] | [10] | [5] | [6] | [7] | [8]

CN(C)C(=O)Oc1cccc([N+](C)(C)C)c1
inactive: [1] | [2] | [3] | [4] | [5] | [6] | [7] | [8]

C[C@H](CS)C(=O)N1CCC[C@H]1C(=O)O
inactive: [1] | [2] | [3] | [4] | [5] | [6] | [7] | [8]

Cc1ccc(=O)n(-c2ccccc2)c1
inactive: [1] | [2] | [3] | [5] | [6] | [7] | [8]

CC(C)(C)NCC(O)c1cc(O)cc(O)c1 (stereo not given)
inactive: [1] | [2] | [3] | [5] | [6] | [7] | [8]

COc1ccc(CN(CCN(C)C)c2ccccn2)cc1
inactive: [1] | [2] | [3] | [5] | [6] | [7] | [8]

CNCCC(Oc1ccccc1OC)c1ccccc1 (stereo not given)
inactive: [1] | [2] | [4] | [5] | [6] | [7] | [8]

CCO/C([O-])=N/c1c[n+](N2CCOCC2)no1
inactive: [1] | [2] | [3] | [5] | [6] | [7] | [8]

CCCOc1ccccc1-c1nc2n[nH]nc2c(=O)[nH]1
inactive: [1] | [2] | [3] | [5] | [6] | [7] | [8]

O=C(O)CN(CCN(CC(=O)O)CC(=O)O)CCN(CC(=O)O)CC(=O)O
inactive: [1] | [2] | [3] | [5] | [6] | [7] | [8]

CN1CCN(CC(=O)N2c3ccccc3C(=O)Nc3cccnc32)CC1
inactive: [1] | [2] | [4] | [5] | [6] | [7] | [8]

OC(CCN1CCCCC1)(c1ccccc1)C1CCCCC1 (stereo not given)
active: [1] 11.2 µM
inactive: [2] | [3] | [5] | [6] | [7] | [8]

OCCN1CCN(CCCN2c3ccccc3C=Cc3ccccc32)CC1
inactive: [2] | [4] | [5] | [6] | [7] | [8]
active: [1] 8.91 µM and 12.6 µM

CC(=O)[C@]1(O)Cc2c(O)c3c(c(O)c2[C@@H](O[C@H]2C[C@H](N)[C@H](O)[C@H](C)O2)C1)C(=O)c1ccccc1C3=O
active: [1] 1.12 µM | [4] 12.6 µM | [6] 2.33 µM | [7] 0.414 µM
inactive: [2]

Cc1ccc(Cl)c(Nc2ccccc2C(=O)O)c1Cl
inactive: [1] | [2] | [3] | [5] | [6] | [7] | [8]

CC(C)COCC(CN(Cc1ccccc1)c1ccccc1)N1CCCC1 (stereo not given)
inactive: [1] | [2] | [4] | [5] | [6] | [7] | [8]

C=CCc1ccccc1OCC(O)CNC(C)C (stereo not given)
active: [1] 11.2 µM
inactive: [2] | [4] | [5] | [6] | [7] | [8]

C[C@]12C=CC(=O)C=C1CC[C@H]1[C@@H]3C[C@@H](O)[C@](O)(C(=O)CO)[C@@]3(C)C[C@H](O)[C@@]12F
inactive: [1] | [2] | [3] | [5] | [6] | [7] | [8]

CCCCNc1ccc(C(=O)OCCN(C)C)cc1
inactive: [1] | [2] | [3] | [5] | [6] | [7] | [8]
